Measurements as given in PubChem BioAssay AID1159580 (chemical genetic matrix, 2015).
Screen size: about 5,500 compounds; about 2,000 (36%) were called active. Roughly 18% stayed inconclusive and do not appear here. No stated cut-off is given here; in the data, active means normalized growth mostly below about 0.91 (no sharp cut-off); inconclusive means no clear call, values can overlap the other calls; inactive means mostly above about 0.92. Some of the results follow.

Assay: chemical genetic growth profiling, strain panel (AID 1159580);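 further: tested at 20 µM; growth read once vehicle control cultures reached saturation at 30 °C; 1 = growth at the plate median or of vehicle wells; lower values mean less growth of the strain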
Conditions: S. cerevisiae deletion strains, growth OD
[1] = locus YAR019C, strain CDC15, active compounds read low
[2] = locus YBL105C, strain PKC1, active compounds read low
[3] = locus YBR135W, strain CKS1, active compounds read low
[4] = locus YBR136W, strain MEC1, active compounds read low
[5] = locus YBR160W, strain CDC28, active compounds read low
[6] = locus YDL017W, strain CDC7, active compounds read low
[7] = locus YDL028C, strain MPS1, active compounds read low
[8] = locus YDL101C, strain DUN1, active compounds read low
[9] = locus YDL108W, strain KIN28, active compounds read low
[10] = locus YDL132W, strain cdc53, active compounds read low
[11] = locus YDL214C, strain PRR2, active compounds read low
[12] = locus YDR052C, strain DBF4, active compounds read low
[13] = locus YDR054C, strain cdc34, active compounds read low
[14] = locus YDR226W, strain ADK1, active compounds read low
[15] = locus YDR477W, strain SNF1, active compounds read low
[16] = locus YER123W, strain YCK3, active compounds read low
[17] = locus YER133W, strain GLC7, active compounds read low
[18] = locus YFL009W, strain cdc4, active compounds read low
[19] = locus YFL029C, strain CAK1, active compounds read low
[20] = locus YFR003C, strain YPI1, active compounds read low
[21] = locus YFR019W, strain FAB1, active compounds read low
[22] = locus YFR028C, strain CDC14, active compounds read low
[23] = locus YGR040W, strain KSS1, active compounds read low
[24] = locus YGR052W, strain FMP48, active compounds read low
[25] = locus YGR092W, strain DBF2, active compounds read low
[26] = locus YHR030C, strain SLT2, active compounds read low
[27] = locus YHR079C, strain IRE1, active compounds read low
[28] = locus YHR082C, strain KSP1, active compounds read low
[29] = locus YHR205W, strain SCH9, active compounds read low
[30] = locus YIL147C, strain SLN1, active compounds read low
[31] = locus YJL095W, strain BCK1, active compounds read low
[32] = locus YJL128C, strain PBS2, active compounds read low
[33] = locus YJL157C, strain FAR1, active compounds read low
[34] = locus YJR016C, strain ILV3, active compounds read low
[35] = locus YJR066W, strain TOR1 (second series), active compounds read low
[36] = locus YJR066W, strain TOR1, active compounds read low
[37] = locus YKL048C, strain ELM1, active compounds read low
[38] = locus YKL067W, strain YNK1, active compounds read low
[39] = locus YKL101W, strain HSL1, active compounds read low
[40] = locus YKL193C, strain SDS22, active compounds read low
[41] = locus YKL203C, strain TOR2, active compounds read low
[42] = locus YLR113W, strain HOG1, active compounds read low
[43] = locus YLR133W, strain CKI1, active compounds read low
[44] = locus YLR403W, strain SFP1, active compounds read low
[45] = locus YML070W, strain DAK1, active compounds read low
[46] = locus YMR001C, strain CDC5, active compounds read low
[47] = locus YMR205C, strain PFK2 (second series), active compounds read low
[48] = locus YMR277W, strain FCP1, active compounds read low
[49] = locus YNL006W, strain LST8, active compounds read low
[50] = locus YNL020C, strain ARK1, active compounds read low
[51] = locus YNL161W, strain CBK1, active compounds read low
[52] = locus YNL183C, strain NPR1, active compounds read low
[53] = locus YNL207W, strain RIO2, active compounds read low
[54] = locus YNL222W, strain SSU72, active compounds read low
[55] = locus YNL307C, strain MCK1 (second series), active compounds read low
[56] = locus YOL078W, strain AVO1, active compounds read low
[57] = locus YOL136C, strain PFK27, active compounds read low
[58] = locus YOR061W, strain CKA2, active compounds read low
[59] = locus YOR119C, strain RIO1, active compounds read low
[60] = locus YOR231W, strain MKK1, active compounds read low
[61] = locus YOR329C, strain SCD5, active compounds read low
[62] = locus YPL031C, strain PHO85, active compounds read low
[63] = locus YPL153C, strain RAD53, active compounds read low
[64] = locus YPL204W, strain HRR25, active compounds read low
[65] = locus YPL209C, strain IPL1, active compounds read low
[66] = locus YPL256C, strain CLN2, active compounds read low
[67] = locus YPR025C, strain CCL1, active compounds read low
[68] = locus YPR106W, strain ISR1, active compounds read low
[69] = locus YPR111W, strain DBF20, active compounds read low
[70] = strain NNK1, active compounds read low
[71] = strain TSCII, active compounds read low

Measured: normalized growth

Cc1nc(-c2ccccn2)nc(SCc2ccccc2)c1Cl
active: [26] 0.843 | [42] 0.802
inactive: [1] 0.946 | [2] 0.945 | [3] 0.941 | [4] 0.94 | [5] 0.954 | [6] 0.949 | [7] 0.939 | [8] 0.942 | [9] 0.94 | [10] 0.93 | [11] 0.844 | [12] 0.94 | [13] 0.922 | [14] 0.942 | [15] 0.849 | [16] 0.747 | [17] 0.826 | [18] 0.935 | [19] 0.935 | [20] 0.943 | [21] 0.887 | [22] 0.94 | [23] 0.829 | [24] 0.853 | [25] 0.705 | [27] 0.766 | [28] 0.849 | [29] 0.86 | [30] 0.935 | [31] 0.862 | [32] 0.927 | [33] 0.798 | [34] 0.936 | [35] 0.786 | [36] 0.792 | [37] 0.96 | [38] 0.849 | [39] 0.875 | [40] 0.937 | [41] 0.869 | [43] 0.876 | [44] 0.772 | [45] 0.816 | [46] 0.942 | [47] 0.864 | [48] 0.941 | [49] 0.94 | [50] 0.827 | [51] 0.942 | [52] 0.826 | [53] 0.921 | [54] 0.943 | [55] 0.807 | [56] 0.938 | [57] 0.834 | [58] 0.815 | [59] 0.843 | [60] 0.819 | [61] 0.946 | [62] 0.791 | [63] 0.793 | [64] 0.834 | [65] 0.952 | [66] 0.934 | [67] 0.942 | [68] 0.95 | [69] 0.955 | [70] 0.945 | [71] 0.933

Cc1nc(-c2ccccn2)nc(N(C)Cc2ccccc2)c1Cl
inactive: [1] 0.951 | [2] 0.961 | [3] 0.967 | [4] 0.955 | [5] 0.968 | [6] 0.962 | [7] 0.956 | [8] 0.962 | [9] 0.951 | [10] 0.961 | [11] 0.997 | [12] 0.965 | [13] 0.948 | [14] 0.956 | [15] 0.971 | [16] 0.93 | [17] 0.975 | [18] 0.953 | [19] 0.94 | [20] 0.963 | [21] 1 | [22] 0.976 | [23] 0.964 | [24] 1.04 | [25] 0.863 | [26] 0.932 | [27] 0.95 | [28] 0.998 | [29] 0.954 | [30] 0.952 | [31] 0.966 | [32] 0.973 | [33] 0.972 | [34] 0.969 | [35] 0.958 | [36] 0.952 | [37] 0.982 | [38] 0.97 | [39] 0.945 | [40] 0.96 | [41] 1.01 | [42] 1 | [43] 0.968 | [44] 0.959 | [45] 0.966 | [46] 0.956 | [47] 0.981 | [48] 0.964 | [49] 0.975 | [50] 0.973 | [51] 0.964 | [52] 1 | [53] 0.959 | [54] 0.96 | [55] 0.922 | [56] 0.96 | [57] 0.963 | [58] 0.941 | [59] 0.991 | [60] 0.994 | [61] 0.955 | [62] 0.952 | [63] 0.943 | [64] 0.938 | [65] 0.958 | [66] 0.985 | [67] 0.963 | [68] 0.974 | [69] 0.976 | [70] 0.979 | [71] 0.953
